High-throughput results from PubChem BioAssay.
TDP1 inh: qHTS Assay for Inhibitors of Tyrosyl-DNA Phosphodiesterase (TDP1). recombinant TDP1, AlphaScreen DNA substrate cleavage. 350,000 compounds, 0.28% hits. Tyrosyl-DNA phosphodiesterase 1 (Homo sapiens), Q9NUW8. AID 485290, 2010. Potency, µM (titrated, usually from 130 µM), inactives show top-dose activity change, negative = inhibition, most hits filed as inhibitors; note: potency is the fitted concentration of half-maximal effect; nearly all actives have a fitted effect of over 40% in size
Target sequence (Q9NUW8 whole entry, looked up): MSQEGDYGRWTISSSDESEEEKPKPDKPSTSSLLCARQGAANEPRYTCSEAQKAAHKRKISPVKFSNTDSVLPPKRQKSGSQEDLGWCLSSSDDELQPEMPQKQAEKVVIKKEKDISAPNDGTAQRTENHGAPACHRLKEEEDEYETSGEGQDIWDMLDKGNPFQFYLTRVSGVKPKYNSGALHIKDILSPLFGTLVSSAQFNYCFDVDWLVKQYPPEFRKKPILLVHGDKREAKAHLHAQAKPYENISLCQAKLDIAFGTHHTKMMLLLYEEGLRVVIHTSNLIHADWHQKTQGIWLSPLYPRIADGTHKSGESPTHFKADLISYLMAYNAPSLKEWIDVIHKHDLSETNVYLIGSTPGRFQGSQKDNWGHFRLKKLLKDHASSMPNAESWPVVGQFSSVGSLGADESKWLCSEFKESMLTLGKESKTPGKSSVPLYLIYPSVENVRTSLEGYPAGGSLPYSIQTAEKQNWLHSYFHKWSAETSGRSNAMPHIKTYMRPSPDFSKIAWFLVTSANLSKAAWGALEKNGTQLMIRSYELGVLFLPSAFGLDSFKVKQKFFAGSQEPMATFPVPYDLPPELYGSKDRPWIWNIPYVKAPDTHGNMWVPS
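Enzyme-compound mixtures sat 15 min at room temperature, followed by a 5 min reaction with 15 nM final substrate and 10 min with AlphaScreen beads. Recombinant human Tdp1 was used at 1 nM final.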
IL-1B inflam inh: qHTS for Inhibitors of Inflammasome Signaling: IL-1-beta AlphaLISA Primary Screen; THP-1 LPS/ATP IL-1B secretion, AlphaLISA, 16 h; stronger effect = lower value; activity change, % at 57.5 µM; 360,000 compounds, 4.7% hits; AID 743279, 2014; in the data active = activity change below about -50%; inconclusive = mostly about -30% to -49%
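Secreted IL-1B measured by AlphaLISA bead assay after 16 h compound exposure of THP-1 cells; compounds (final up to 57.5 uM) added 1 h before LPS (250 ng/mL) and ATP (1.25 mM) stimulation; lower signal means less secretion.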
Giardia killer: Small Molecules that selectively kill Giardia lamblia: qHTS | Giardia lamblia trophozoite viability | activity change, % at 7.66 µM, hits read low | 340,000 compounds, 0.15% hits; in the data active = activity change below about -80%; inconclusive = between about -30% and that limit;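 note: parasites exposed to compound for two days anaerobically before the ATP read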
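Giardia trophozoites, 100 cells per well, were exposed to compounds for 48 hrs at 37 deg C under anaerobic conditions; viability was then read as ATP content by bioluminescence after 15-30 min at room temperature.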
ELG1 repair inh: qHTS screen for small molecules that inhibit ELG1-dependent DNA repair in human embryonic kidney (HEK293T) cells expressing luciferase-tagged ELG1 | AID 504467, 2011 | 330,000 compounds, 2.3% hits | Potency, µM (titrated, usually from 46.1 µM), for the others: top-dose activity change, negative = inhibition, most hits filed as inhibitors | HEK293T ELG1-luciferase reporter, luminescence, 16 h; DNA damage induced by 5-fluorouridine; note: potency is the fitted concentration of half-maximal effect; nearly all actives have a fitted effect of over 55% in size
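HEK293T cells expressing luciferase-tagged ELG1 (2,000/well) received 5-Fluorouridine plus compound or DMSO for 16 hr at 37 °C. Luciferase was read by ONE-Glo luminescence after 30 min at room temperature.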
DT40 TDP1 no CPT: qHTS for Inhibitors of human tyrosyl-DNA phosphodiesterase 1 (TDP1): qHTS in cells in absence of CPT; DT40 Tdp1-/- hTDP1 cells, no CPT, ATP luminescence, 48 h; Potency, µM (highest dose often 46.2 µM), inactives show at the highest dose activity change, negative = growth inhibition, most hits filed as inhibitors; 420,000 compounds, 15% hits; note: potency is the fitted concentration of half-maximal effect; nearly all actives have a fitted effect of over 55% in size
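Compound effects on proliferation are scored in DT40 Tdp1-/-;hTDP1 cells in the absence of CPT. ATP levels (CellTiter-Glo luminescence) are recorded after a ≥48 hr, 37 °C incubation.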
DT40 TDP1 CPT: qHTS for Inhibitors of human tyrosyl-DNA phosphodiesterase 1 (TDP1): qHTS in cells in presence of CPT; chicken DT40 Tdp1-/-;hTDP1 cells + 20 nM CPT, ATP luminescence, 48 h; Potency, µM (highest dose often 46.2 µM), without a hit: at the top dose activity change, negative = growth inhibition, usual class: inhibitors; 420,000 compounds, 12% hits; AID 686979, 2013; note: potency is the fitted concentration of half-maximal effect; nearly all actives have a fitted effect of over 55% in size
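Chicken DT40 Tdp1-/- cells stably complemented with human TDP1 were seeded at 400 cells/well in medium containing 20 nM camptothecin, exposed to pin-transferred compounds, and grown at 37 °C for at least 48 hr. Viability was read as ATP luminescence.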
* hit, by the source's call; i = inactive; ? = inconclusive; / = no result given. Compounds with a hit are over-represented: about 19% of the library has one in this group of screens. Unless noted, calls come from the whole dose curve; as a rule, active = well fitted curve in the direction sought with a large enough effect; inconclusive = small, poorly fitted or top-dose-only effect, or another doubt; inactive = no such curve, though single readings can be large; an effect the other way counts as inactive or inconclusive. % is set by controls: 0 for no effect and ±100 for the full control effect.

SMILES	TDP1 inh	IL-1B inflam inh	Giardia killer	ELG1 repair inh	DT40 TDP1 no CPT	DT40 TDP1 CPT
C[n+]1cccc(C2C(C#N)=C(N)Oc3c2ccc2ccccc32)c1 (centres undefined)	/	41	4	-7%	?	?
CCCc1cc(=O)oc2cc(O[C@@H]3O[C@H](CO)[C@@H](O)[C@H](O)[C@H]3O)ccc12	/	-17	-22	-18%	-35%	-19%
CC(C)CC(N)c1csc(Nc2cc(Oc3ccccc3)ncn2)n1 (centres undefined)	/	0	/	/	21µM*	23µM*
COC(=O)[C@]1(C)N[C@H](c2ccc(-c3ccccc3)cc2)[C@@H]2C(=O)N(C)C(=O)[C@@H]21	-2%	-2	9	?	?	?
Cc1ccc(-c2cc(C(=O)N/N=C\c3cnn(C)c3C)c3ccccc3n2)cc1C	6%	-10	6	-17%	10µM*	12µM*
Cc1cc2c3c(c1)C(C)CC(C)(C)N3C(=O)C2=C(C#N)C#N (centres undefined)	/	-3	3	-11%	?	?
O=C(O)CSc1nc2sc3c(c2c(=O)n1Cc1ccccc1)CCCCC3	/	-29	-7	?	?	-20%
Cc1ccc(NC(=O)CN(C)Cc2nc3ccccc3c(=O)[nH]2)c(Br)c1	9%	?	-2	?	21µM*	-46%
CC1Cc2ccccc2N1c1ncnc2nc[nH]c12 (centres undefined)	5%	-11	-1	-19%	23µM*	?
Cc1nc(N2CCCCC2)c2c(C)c(C(=O)Nc3ccc4c(c3)OCCO4)sc2n1	4%	/	-10	10µM*	4.1µM*	?
Cc1c(CCOC(=O)CC23CC4CC(CC(C4)C2)C3)sc[n+]1Cc1ccccc1	2%	?	6	9%	1.8µM*	2.1µM*
CC(=O)Nc1ccc(N2CCCC(C)C2)c([N+](=O)[O-])c1 (centres undefined)	6%	-19	10	-1%	23µM*	-10%
COc1ccc(-c2nn(-c3ccccc3)cc2CN(C)CCn2ccnc2C)c(F)c1	/	?	29	-4%	?	18µM*
Cc1ccc(-n2cnc3cc(C(=O)NCc4ccccc4Cl)ccc32)c(C)c1	5%	/	/	/	23µM*	23µM*
COc1ccc(Nc2ncc3c(n2)CCN(Cc2ccccc2C)C3)c(OC)c1	9%	/	/	/	10µM*	?
CC(=O)Nc1ccc(C(=O)/C=C/c2ccco2)cc1	/	-7	-9	?	?	21µM*
CCn1c(=O)cc(SCC(=O)NCCc2cc(OC)ccc2OC)c2ccccc21	3%	/	/	/	21µM*	21µM*
COc1ccc(NC(=O)C(OC(=O)CNC(=O)c2ccccc2)c2ccccc2)c(C)c1 (centres undefined)	0%	/	/	/	/	/
CC1CCN(C(C)C(=O)Nc2ccc(S(=O)(=O)N3CCCC3)cc2)CC1 (centres undefined)	1%	-15	-4	9%	-14%	-21%
C[n+]1c(/C=C/c2ccc(F)cc2)ccc2ccccc21	/	/	/	/	2.5µM*	3.5µM*
Cc1ccc2c(c1)C(=O)C(=O)N2CCCOc1ccccc1	4%	0	8	4%	2.1µM*	1µM*
Cc1ccc(-n2ncc(C(=O)N3CCN(c4cc(Cl)ccc4C)CC3)c2C2CCN(C(=O)OC(C)(C)C)CC2)cc1	1%	/	/	/	-24%	?
O=C(Cc1ccc([N+](=O)[O-])cc1)c1c(O)cc(O)cc1O	1%	16	-19	11%	2%	13%
CC(C)Oc1ccc(C2CC(=O)N(c3cccc(/C=C/C(=O)O)c3)C2=O)cc1 (centres undefined)	/	19	-13	4%	5%	-2%
CCOc1ccc(CCNC(=O)c2cc3c(=O)oc4ccc(C)cc4c3s2)cc1OCC	5%	/	/	/	?	13µM*
